Assay results taken from the supplement of paper PMC11732987, “Enantioselective OTUD7B fragment discovery through chemoproteomics screening and high-throughput optimisation” (Communications Chemistry, 2025).

Assays:
Experiment in all cases: log2 ratio of Biotin-Ahx-Ub-VS probe labelling (fragment/DMSO); higher = less target engagement (more negative = stronger competition), active = hit call of the paper (q ≤ 0.05, log2 ratio ≤ -1)
Conditions in all cases: compound concentration: 200 uM; treatment time: 3 h
[1] = biological target: USP34 (UniProt Q70CQ2)
Chain of USP34 (Q70CQ2 whole entry, the tested form may be a part): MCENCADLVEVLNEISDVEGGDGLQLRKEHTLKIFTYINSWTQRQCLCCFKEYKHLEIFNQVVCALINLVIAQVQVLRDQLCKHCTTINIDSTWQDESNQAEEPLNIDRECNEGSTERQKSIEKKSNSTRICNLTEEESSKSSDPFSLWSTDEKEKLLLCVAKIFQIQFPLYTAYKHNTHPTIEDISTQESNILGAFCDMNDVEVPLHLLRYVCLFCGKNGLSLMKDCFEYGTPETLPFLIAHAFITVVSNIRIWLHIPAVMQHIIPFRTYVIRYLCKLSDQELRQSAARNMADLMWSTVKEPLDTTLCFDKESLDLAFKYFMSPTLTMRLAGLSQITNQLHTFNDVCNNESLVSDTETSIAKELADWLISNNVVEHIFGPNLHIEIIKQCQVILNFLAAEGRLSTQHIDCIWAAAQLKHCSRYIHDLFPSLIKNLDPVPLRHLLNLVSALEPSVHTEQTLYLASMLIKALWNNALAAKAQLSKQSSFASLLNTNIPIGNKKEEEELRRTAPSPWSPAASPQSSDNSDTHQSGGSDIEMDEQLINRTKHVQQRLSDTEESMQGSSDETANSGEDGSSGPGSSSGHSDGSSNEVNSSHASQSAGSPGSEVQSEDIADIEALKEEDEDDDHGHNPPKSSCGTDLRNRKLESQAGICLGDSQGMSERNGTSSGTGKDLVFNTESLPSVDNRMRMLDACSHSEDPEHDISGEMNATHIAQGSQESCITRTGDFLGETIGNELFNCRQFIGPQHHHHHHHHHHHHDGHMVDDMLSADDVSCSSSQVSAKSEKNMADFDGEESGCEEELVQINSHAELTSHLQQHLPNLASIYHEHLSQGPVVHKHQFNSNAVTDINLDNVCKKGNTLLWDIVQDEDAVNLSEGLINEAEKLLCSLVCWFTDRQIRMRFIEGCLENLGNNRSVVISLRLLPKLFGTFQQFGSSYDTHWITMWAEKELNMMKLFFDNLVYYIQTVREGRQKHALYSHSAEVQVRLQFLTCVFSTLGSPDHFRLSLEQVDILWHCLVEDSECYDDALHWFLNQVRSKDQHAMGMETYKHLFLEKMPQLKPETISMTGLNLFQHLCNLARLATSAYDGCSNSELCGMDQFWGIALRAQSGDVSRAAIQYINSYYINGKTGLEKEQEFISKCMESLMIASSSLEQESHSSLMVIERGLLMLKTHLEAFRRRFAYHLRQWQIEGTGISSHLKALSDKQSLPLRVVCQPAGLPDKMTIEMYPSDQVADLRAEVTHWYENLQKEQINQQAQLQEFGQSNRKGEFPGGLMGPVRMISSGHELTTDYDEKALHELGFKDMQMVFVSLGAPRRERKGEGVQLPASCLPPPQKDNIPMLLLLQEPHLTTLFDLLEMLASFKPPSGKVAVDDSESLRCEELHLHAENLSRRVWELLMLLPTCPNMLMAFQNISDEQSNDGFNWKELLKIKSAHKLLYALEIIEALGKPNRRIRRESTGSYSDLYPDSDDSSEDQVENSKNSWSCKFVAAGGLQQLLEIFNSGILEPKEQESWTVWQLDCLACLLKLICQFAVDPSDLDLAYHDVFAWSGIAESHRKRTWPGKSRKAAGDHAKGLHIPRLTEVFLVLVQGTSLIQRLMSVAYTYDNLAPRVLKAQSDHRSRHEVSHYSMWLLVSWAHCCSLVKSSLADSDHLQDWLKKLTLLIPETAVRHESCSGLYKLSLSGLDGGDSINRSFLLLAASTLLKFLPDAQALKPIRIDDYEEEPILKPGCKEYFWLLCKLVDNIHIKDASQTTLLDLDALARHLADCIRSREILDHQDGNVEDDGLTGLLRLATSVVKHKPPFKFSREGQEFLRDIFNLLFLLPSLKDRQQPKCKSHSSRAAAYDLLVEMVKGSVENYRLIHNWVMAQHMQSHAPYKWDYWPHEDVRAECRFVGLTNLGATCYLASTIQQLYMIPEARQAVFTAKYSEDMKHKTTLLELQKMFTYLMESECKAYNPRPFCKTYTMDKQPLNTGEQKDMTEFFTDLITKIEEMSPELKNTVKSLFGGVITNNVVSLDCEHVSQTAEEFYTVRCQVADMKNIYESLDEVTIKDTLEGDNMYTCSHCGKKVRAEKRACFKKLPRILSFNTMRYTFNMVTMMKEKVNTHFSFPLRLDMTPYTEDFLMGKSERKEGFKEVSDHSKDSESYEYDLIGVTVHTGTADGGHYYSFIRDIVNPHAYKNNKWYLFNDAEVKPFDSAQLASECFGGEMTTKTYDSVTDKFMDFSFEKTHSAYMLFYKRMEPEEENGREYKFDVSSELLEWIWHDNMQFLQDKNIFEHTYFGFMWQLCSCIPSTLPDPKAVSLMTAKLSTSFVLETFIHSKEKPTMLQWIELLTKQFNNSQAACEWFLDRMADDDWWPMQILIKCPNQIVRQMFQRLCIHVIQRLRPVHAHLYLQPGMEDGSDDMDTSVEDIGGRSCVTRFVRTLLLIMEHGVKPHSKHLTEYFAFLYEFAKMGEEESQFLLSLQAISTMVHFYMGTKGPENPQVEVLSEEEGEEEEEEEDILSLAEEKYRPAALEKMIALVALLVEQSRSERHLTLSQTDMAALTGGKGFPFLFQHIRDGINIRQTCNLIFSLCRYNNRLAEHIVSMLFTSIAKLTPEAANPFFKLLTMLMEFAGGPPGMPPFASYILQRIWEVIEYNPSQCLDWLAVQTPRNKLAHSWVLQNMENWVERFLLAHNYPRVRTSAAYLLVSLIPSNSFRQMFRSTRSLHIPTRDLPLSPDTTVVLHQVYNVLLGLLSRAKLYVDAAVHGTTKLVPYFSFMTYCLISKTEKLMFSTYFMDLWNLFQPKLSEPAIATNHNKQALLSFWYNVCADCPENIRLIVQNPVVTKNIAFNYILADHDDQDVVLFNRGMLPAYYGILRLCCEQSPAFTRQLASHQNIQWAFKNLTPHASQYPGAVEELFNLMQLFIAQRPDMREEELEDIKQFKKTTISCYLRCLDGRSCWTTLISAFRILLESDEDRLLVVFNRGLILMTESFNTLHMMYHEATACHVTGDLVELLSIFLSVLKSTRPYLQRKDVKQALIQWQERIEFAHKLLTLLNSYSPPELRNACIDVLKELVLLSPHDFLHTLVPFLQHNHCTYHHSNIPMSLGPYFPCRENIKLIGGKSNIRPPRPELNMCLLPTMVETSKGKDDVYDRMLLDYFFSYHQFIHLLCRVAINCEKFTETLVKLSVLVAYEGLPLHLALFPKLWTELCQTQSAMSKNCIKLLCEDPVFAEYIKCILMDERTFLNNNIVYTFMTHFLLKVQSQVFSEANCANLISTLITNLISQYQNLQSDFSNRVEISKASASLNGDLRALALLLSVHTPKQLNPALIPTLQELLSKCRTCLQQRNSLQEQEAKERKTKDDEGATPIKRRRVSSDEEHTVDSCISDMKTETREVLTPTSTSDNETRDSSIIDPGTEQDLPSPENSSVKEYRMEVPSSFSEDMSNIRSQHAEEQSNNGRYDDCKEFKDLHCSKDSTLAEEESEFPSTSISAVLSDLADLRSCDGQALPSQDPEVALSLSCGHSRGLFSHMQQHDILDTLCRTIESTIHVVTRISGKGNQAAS
Outline: (§1)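 Labelled DUBs from HEK293T lysate were NeutrAvidin-enriched, digested with LysC and trypsin, and run by diaPASEF LC-MS/MS. Before that, each 495 µg sample in Tris/CHAPS/IGEPAL buffer with protease inhibitors was treated in triplicate with fragment at 200 µM or vehicle for 3 h, then with Biotin-Ahx-Ub-VS at 0.5 µM final for 1 h. Values are average log2 ratios of fragment over vehicle by unpaired t-test, based on global-median-normalised Spectronaut label-free quantities from proteins with ≥2 unique peptides.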

[2] = biological target: T1, USP36 (UniProt Q9P275)
T1 sequence (whole entry): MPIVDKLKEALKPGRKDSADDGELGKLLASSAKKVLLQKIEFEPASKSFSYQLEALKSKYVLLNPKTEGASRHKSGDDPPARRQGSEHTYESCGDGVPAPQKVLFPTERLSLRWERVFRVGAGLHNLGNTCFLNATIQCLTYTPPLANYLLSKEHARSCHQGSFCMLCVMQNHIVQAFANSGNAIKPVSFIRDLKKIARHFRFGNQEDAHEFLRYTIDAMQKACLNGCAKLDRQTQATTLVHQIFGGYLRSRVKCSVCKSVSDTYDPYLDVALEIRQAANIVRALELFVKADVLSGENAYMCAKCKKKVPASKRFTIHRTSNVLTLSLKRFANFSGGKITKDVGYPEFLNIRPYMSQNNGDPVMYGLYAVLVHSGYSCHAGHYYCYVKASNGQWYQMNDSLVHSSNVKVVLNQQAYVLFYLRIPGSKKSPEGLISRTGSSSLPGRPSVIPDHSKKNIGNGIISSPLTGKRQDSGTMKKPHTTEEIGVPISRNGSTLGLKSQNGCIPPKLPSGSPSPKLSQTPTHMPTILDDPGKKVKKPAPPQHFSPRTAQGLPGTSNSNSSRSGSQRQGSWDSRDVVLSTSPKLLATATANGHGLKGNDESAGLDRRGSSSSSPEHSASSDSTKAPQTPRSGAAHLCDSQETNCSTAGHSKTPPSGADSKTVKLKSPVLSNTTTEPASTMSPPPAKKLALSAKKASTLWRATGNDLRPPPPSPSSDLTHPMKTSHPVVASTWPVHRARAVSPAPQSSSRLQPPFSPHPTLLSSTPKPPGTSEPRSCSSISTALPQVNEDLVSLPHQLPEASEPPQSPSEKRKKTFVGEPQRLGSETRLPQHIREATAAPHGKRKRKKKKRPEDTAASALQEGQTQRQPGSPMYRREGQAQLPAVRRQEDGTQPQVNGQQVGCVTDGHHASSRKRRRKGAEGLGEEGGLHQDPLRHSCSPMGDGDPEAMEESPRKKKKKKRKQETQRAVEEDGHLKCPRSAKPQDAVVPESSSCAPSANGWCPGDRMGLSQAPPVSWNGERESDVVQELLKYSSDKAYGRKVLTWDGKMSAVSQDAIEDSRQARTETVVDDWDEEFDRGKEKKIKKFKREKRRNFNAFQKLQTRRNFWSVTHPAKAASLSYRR
Outline: as §1

[3] = biological target: T2, USP38 (UniProt Q8NB14)
T2 sequence (whole entry): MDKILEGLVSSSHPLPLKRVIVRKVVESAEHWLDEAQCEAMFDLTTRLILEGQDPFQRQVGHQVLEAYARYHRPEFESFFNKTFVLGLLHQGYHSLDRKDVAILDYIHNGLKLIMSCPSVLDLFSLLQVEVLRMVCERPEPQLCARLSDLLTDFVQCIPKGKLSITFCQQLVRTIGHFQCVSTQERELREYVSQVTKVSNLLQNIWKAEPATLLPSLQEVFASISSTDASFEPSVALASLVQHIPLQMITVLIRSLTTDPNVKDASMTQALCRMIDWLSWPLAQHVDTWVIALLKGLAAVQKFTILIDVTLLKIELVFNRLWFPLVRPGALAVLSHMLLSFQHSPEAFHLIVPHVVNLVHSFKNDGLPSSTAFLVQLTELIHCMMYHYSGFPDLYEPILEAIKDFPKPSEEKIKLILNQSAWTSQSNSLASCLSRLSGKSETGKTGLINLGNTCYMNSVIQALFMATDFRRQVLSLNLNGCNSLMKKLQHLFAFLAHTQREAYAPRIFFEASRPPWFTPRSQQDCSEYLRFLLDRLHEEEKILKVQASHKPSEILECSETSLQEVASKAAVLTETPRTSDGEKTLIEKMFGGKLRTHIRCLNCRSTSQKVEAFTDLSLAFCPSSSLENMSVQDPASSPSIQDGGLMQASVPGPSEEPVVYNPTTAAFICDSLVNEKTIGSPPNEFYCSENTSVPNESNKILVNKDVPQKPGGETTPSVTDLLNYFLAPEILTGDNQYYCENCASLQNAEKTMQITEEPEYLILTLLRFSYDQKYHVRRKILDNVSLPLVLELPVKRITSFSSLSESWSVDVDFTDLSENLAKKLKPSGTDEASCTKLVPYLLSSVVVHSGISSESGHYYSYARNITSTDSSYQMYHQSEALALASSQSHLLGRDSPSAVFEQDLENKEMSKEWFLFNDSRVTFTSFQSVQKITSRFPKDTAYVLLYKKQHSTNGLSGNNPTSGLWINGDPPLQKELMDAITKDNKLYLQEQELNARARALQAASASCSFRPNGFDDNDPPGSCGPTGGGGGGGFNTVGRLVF
Outline: as §1

[4] = biological target: T3, USP39 (UniProt Q53GS9)
T3 sequence (whole entry): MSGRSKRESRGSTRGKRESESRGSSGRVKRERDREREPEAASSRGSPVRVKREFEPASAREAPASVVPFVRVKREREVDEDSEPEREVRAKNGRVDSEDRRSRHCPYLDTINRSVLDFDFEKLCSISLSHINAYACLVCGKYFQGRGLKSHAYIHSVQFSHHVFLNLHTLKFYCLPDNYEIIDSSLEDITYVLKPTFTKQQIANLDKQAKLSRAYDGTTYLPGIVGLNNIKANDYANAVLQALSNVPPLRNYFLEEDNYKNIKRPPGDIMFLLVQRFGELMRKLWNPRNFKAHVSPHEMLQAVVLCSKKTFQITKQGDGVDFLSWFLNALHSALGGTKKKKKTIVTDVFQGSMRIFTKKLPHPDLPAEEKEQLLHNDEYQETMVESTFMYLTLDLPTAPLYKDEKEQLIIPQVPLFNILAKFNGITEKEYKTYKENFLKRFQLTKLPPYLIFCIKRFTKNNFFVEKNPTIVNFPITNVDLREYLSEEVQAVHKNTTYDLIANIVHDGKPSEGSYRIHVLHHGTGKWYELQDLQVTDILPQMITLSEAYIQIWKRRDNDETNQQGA
Outline: as §1

[5] = biological target: T4, USP4 (UniProt Q13107)
T4 sequence (whole entry): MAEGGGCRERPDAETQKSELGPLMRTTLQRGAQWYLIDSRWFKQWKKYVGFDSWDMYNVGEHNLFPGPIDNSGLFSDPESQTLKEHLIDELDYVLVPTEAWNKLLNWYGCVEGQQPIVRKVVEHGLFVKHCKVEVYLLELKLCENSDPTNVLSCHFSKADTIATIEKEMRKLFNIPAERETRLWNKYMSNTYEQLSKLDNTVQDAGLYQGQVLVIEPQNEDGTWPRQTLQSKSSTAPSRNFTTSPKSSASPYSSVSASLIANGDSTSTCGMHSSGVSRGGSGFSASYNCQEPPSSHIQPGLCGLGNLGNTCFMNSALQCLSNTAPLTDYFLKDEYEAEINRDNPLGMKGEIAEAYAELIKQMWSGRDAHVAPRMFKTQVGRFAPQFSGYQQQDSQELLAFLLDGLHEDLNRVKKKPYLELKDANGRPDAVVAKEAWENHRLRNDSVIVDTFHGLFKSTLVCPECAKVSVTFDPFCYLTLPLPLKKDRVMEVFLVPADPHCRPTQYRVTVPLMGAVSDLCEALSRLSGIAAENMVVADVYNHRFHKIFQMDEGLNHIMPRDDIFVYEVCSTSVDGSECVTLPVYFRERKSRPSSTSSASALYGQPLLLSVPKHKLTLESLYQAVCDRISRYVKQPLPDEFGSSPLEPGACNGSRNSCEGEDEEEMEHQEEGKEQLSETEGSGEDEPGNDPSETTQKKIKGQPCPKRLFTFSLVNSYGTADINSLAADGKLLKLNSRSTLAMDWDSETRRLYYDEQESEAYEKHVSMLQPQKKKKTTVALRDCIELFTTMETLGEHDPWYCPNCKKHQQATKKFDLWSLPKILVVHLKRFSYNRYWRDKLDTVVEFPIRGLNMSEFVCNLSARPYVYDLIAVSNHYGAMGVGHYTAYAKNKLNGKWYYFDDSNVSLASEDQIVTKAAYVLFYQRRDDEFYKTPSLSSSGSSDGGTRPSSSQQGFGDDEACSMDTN
Outline: as §1

Measured: log2 ratio of Biotin-Ahx-Ub-VS probe labelling

O=C(CCl)NC1CCC(C(F)(F)F)CC1 (stereo not given)
inactive: [1] -0.186 | [2] -0.0199 | [3] 0.115 | [4] 0.207 | [5] -0.24
